Test results reported in PubChem BioAssay (Tox21).
Records with an inconclusive call do not appear. Where a call stands in place of a potency, no number is given. The source made the active and inactive calls. Calls come from the whole dose curve.

biological target: Acetylcholinesterase (Homo sapiens) (UniProt P22303); test: Acetylcholinesterase (AChE) small molecule antagonists: fluorescence cell-based qHTS assay (AID 1347398); conditions: SH-SY5Y cells; Potency: AChE activity; outcome: AChE activity; series mostly up to 115 µM; note: nearly all actives have a fitted effect of over 50% in size
Sequence (P22303 whole entry, looked up): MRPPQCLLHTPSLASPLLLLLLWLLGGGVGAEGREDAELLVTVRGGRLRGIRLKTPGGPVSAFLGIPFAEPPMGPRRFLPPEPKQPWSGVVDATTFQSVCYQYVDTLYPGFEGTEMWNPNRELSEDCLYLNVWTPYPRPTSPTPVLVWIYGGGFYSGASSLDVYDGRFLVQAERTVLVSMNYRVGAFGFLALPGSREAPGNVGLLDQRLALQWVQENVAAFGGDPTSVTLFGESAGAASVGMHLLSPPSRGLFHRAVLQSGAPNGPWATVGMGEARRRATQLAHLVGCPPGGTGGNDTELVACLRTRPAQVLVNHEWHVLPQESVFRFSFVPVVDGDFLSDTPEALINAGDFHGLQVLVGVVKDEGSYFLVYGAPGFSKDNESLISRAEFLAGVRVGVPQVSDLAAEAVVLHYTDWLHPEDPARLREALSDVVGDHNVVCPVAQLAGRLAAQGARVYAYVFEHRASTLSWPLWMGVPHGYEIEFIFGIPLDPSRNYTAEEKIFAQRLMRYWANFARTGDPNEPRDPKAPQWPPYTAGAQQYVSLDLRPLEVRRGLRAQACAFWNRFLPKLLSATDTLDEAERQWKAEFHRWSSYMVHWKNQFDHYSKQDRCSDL
Outline: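 Fluorimetric cell-based assay: intact SH-SY5Y cells, 30 min compound preincubation at 37 C, acetylthiocholine substrate with thiol probe Thiolite Green, 40 min RT development, fluorescence 490/520 nm.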
Potency is the fitted concentration of half-maximal effect.

Structure (SMILES) | Potency
CC1(C)[C@H](C(=O)O)N2C(=O)C[C@H]2S1(=O)=O | inactive
CN(C)C(=O)C1(N2CCCCC2)CCN(CC[C@@]2(c3ccc(Cl)c(Cl)c3)CN(C(=O)c3ccccc3)CCO2)CC1 | 4.69 µM (active)
CCCC(=O)Nc1ccc(OCC(O)CNC(C)C)c(C(C)=O)c1 (stereo not given) | inactive
CCC(=O)c1cccc(Cl)c1 | inactive
O=C(/C=C/C=C/c1ccc2c(c1)OCO2)N1CCCCC1 | inactive
OCC(O)CS (stereo not given) | inactive
Cc1cnc(C(=O)NCCc2ccc(S(=O)(=O)NC(=O)NC3CCCCC3)cc2)cn1 | inactive
C=CC(=O)CCCCC | inactive
CC(C)(C)Cl | inactive
CC1(C)C(O)C(C)(C)C1O (stereo not given) | inactive
O=C(O)CCCc1c[nH]c2ccccc12 | inactive
CCOc1ccc2nc(N)sc2c1 | inactive
CCCCC1(COC(=O)CCC(=O)O)C(=O)N(c2ccccc2)N(c2ccccc2)C1=O | inactive
CC[C@]1(O)C[C@@H]2CN(CCc3c([nH]c4ccccc34)[C@@](C(=O)OC)(c3cc4c(cc3OC)N(C)[C@H]3[C@@](O)(C(=O)OC)[C@H](OC(C)=O)[C@]5(CC)C=CCN6CC[C@]43[C@@H]65)C2)C1 | inactive
CC1=C(C(=O)O)N2C(=O)[C@@H](NC(=O)[C@H](N)c3ccccc3)[C@H]2SC1 | inactive
Cc1onc(-c2ccccc2Cl)c1C(=O)N[C@@H]1C(=O)N2[C@@H]1SC(C)(C)[C@@H]2C(=O)O | inactive
CS(=O)(=O)c1ccc([C@@H](O)[C@@H](CF)NC(=O)C(Cl)Cl)cc1 | inactive
O=S(=O)(Oc1ccc(Cl)cc1)c1ccccc1 | inactive
CCN(CC)c1ccc(C=O)c(O)c1 | 35.6 µM (active)
C[C@]12C=CC(=O)C=C1[C@@H](F)C[C@@H]1[C@@H]2[C@@H](O)C[C@@]2(C)[C@H]1CC[C@]2(O)C(=O)CO | inactive

Structure (SMILES) | Potency
CCCCC(CC)CO (stereo not given) | inactive
Cc1occc1S | inactive
CC/C(C)=N\O[Si](C)(O/N=C(\C)CC)O/N=C(\C)CC | inactive
CC(C)NC[C@@H](O)COc1ccc(CC(N)=O)cc1 | inactive
COC(=O)C1=C(C)NC(C)=C(C(=O)OC)C1c1ccccc1[N+](=O)[O-] | inactive
CCCCCCCCCCCSCC(=O)O | inactive
NC(=O)c1ccc([N+](=O)[O-])cc1 | inactive
CC(C)NC(=O)NC(C)C | inactive
CC(=O)c1ccc([N+](=O)[O-])cc1 | inactive
COc1ccc(O)cc1 | inactive
CC(=O)OCCC(C)C | inactive
CC(C)Cc1ccc(CC(=O)O)cc1 | inactive
O=C(O)CCc1nc(-c2ccccc2)c(-c2ccccc2)o1 | inactive
CN(C)C(=O)C(CCN1CCC(O)(c2ccc(Cl)cc2)CC1)(c1ccccc1)c1ccccc1 | inactive
CCN(C(=O)c1cc(C)cc(OC[C@H](C)Nc2ccncc2)c1)C(C)C | 6.26 µM (active)
CCCCCCCCCO | inactive
COc1cc(Cc2cnc(N)nc2N)cc(OC)c1OC | inactive
Cc1ccc2c(Cl)cc(Cl)c(O)c2n1 | inactive
CCn1nc(C(=O)O)c(=O)c2cc3c(cc21)OCO3 | inactive
CC(C)(C)S | inactive
